# Columns and labels:
# Assay in all cases: DAPPL (digital affinity profiling via proximity ligation, sequencing); 10 mM Tris-HCl pH 7.5, 50 mM NaCl, 1 mM DTT, 4% glycerol, room temperature, 30 min; GST-TFs on glutathione beads, 16-mer random dsDNA library, 0.1% formaldehyde crosslink after washing; high values mean tight binding
# FEV = molecular target: T1, FEV (Homo sapiens, UniProt Q99581 1-238); settings: protein: recombinant; tags: N-terminal GST; dsDNA, one strand shown
# T1 sequence: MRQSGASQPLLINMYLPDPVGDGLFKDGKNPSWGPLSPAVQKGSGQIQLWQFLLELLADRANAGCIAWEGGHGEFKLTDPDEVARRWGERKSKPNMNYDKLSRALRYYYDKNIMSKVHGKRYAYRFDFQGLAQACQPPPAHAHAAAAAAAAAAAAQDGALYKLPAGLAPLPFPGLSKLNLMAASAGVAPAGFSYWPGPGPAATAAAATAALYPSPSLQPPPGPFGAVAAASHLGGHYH
# Procedure, shortened: (§1)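 Each value of binding signal is a hexamer's read frequency for a factor divided by the same hexamer's frequency in the tag-only sample. Barcoded, bead-captured GST fusions of human transcription factors made in yeast were pooled with that sample and incubated with 200 nmole of a random double-stranded 16-mer DNA library in Tris/NaCl/DTT/glycerol buffer at room temperature for 30 min. Washing, 0.1% formaldehyde crosslinking, proximity ligation, PCR and Illumina NextSeq500 sequencing followed.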
# ETV5 = ETV5 (Homo sapiens, UniProt P41161 1-510); settings: protein: recombinant; tags: N-terminal GST; dsDNA, one strand shown
# ETV5, sequence (P41161 whole entry): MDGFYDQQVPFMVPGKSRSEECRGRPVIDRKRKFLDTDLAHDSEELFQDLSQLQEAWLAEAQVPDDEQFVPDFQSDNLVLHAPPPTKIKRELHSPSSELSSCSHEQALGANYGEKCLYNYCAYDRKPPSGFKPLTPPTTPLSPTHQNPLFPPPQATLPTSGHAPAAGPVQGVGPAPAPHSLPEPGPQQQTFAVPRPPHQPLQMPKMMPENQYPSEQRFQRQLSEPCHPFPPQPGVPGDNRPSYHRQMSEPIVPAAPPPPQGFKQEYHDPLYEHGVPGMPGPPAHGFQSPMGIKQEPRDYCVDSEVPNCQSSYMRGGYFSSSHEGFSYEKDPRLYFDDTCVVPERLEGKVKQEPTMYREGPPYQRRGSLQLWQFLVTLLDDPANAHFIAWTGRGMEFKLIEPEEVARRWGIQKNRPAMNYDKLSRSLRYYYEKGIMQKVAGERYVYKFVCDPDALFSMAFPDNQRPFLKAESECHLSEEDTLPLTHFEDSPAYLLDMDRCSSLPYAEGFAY
# Procedure, shortened: as §1
# HSF1 = HSF1 (Homo sapiens, UniProt Q00613 1-529); settings: protein: recombinant; tags: N-terminal GST; chain copies: 3; dsDNA, one strand shown
# HSF1, sequence (Q00613 whole entry): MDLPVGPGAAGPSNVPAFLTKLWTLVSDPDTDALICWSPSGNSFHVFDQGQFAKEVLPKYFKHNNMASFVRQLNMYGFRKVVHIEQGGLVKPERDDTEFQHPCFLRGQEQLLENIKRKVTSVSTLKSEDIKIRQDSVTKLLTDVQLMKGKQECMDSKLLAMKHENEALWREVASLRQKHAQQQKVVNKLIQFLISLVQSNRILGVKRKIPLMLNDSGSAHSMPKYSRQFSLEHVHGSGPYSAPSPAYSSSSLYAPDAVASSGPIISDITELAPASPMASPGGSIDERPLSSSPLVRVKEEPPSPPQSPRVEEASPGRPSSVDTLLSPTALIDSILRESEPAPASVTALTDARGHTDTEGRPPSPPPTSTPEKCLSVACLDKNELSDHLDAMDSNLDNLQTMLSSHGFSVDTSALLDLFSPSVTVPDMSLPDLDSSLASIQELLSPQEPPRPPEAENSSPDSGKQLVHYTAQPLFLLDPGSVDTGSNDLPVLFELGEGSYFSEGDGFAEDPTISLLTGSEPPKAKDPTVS
# Procedure, shortened: as §1
# SPIC = molecular target: T2, SPIC (Homo sapiens, UniProt Q8N5J4 1-248); settings: protein: recombinant; tags: N-terminal GST; dsDNA, one strand shown
# T2 sequence: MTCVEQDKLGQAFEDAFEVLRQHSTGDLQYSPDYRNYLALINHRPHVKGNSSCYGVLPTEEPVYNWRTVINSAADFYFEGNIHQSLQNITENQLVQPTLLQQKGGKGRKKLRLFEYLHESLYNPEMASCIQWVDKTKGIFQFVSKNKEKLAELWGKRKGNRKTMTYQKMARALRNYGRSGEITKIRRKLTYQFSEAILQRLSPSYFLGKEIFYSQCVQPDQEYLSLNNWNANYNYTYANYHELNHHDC
# Procedure, shortened: as §1
# ELF4 = ELF4 (Homo sapiens, UniProt Q99607 1-663); settings: protein: recombinant; tags: N-terminal GST; dsDNA, one strand shown
# ELF4, sequence (Q99607 whole entry): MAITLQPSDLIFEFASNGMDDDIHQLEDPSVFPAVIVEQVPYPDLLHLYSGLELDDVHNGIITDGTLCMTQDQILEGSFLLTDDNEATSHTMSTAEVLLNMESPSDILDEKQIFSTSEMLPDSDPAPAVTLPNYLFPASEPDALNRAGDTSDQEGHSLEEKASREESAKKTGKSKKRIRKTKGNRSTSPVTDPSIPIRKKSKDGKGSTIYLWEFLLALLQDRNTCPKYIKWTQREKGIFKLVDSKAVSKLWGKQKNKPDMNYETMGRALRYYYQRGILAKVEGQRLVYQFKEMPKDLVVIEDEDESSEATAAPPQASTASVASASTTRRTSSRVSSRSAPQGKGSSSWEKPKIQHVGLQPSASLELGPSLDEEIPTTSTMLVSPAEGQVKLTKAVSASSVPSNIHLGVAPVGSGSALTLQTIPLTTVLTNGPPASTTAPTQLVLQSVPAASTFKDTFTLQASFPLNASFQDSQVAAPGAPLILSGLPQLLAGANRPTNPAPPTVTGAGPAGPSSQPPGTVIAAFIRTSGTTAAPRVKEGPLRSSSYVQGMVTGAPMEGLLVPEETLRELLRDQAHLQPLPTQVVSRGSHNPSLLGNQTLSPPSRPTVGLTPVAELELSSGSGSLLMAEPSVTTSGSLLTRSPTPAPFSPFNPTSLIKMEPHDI
# Procedure, shortened: as §1
# ELK4 = molecular target: T3, ELK4 (Homo sapiens, UniProt P28324-2 1-405); settings: protein: recombinant; tags: N-terminal GST; dsDNA, one strand shown
# T3 sequence: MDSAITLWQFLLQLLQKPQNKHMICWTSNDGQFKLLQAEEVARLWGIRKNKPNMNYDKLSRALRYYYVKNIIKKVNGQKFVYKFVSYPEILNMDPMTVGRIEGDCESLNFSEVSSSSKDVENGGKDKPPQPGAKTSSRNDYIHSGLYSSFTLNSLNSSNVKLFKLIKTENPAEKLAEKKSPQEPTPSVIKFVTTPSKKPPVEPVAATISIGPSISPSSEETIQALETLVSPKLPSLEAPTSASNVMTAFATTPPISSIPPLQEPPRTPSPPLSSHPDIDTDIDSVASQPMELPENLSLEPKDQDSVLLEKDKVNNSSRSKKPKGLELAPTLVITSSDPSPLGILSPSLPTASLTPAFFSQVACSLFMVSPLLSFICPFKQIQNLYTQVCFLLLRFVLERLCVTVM
# Procedure, shortened: as §1
# ETV2 = molecular target: T4, ETV2 (Homo sapiens, UniProt O00321 1-342); settings: protein: recombinant; tags: N-terminal GST; dsDNA, one strand shown
# T4 sequence: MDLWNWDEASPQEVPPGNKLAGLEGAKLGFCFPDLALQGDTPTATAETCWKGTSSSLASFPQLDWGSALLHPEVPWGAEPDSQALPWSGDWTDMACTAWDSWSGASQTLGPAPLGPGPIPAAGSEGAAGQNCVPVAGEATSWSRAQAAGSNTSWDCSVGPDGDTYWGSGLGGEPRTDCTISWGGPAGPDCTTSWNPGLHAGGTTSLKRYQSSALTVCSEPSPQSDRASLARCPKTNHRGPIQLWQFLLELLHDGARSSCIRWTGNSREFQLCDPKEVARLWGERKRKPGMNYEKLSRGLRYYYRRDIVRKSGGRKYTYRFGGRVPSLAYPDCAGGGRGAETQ
# Procedure, shortened: as §1
# ELF3 = molecular target: T5, ELF3 (Homo sapiens, UniProt P78545 1-371); settings: protein: recombinant; tags: N-terminal GST; dsDNA, one strand shown
# T5 sequence: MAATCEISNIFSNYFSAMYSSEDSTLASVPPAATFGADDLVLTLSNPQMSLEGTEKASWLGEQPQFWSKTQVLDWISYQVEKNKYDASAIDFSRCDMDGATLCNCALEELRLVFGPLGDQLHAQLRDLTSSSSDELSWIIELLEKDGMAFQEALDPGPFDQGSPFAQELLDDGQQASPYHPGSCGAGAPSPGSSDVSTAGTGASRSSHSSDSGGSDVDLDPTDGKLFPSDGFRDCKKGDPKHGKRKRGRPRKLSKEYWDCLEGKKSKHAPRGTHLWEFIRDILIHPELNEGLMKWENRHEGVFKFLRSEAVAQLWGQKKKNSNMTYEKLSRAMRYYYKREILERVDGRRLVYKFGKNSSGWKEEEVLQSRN
# Procedure, shortened: as §1
# CRX = CRX (Homo sapiens, UniProt O43186 1-299); settings: protein: recombinant; tags: N-terminal GST; dsDNA, one strand shown
# CRX, sequence (O43186 whole entry): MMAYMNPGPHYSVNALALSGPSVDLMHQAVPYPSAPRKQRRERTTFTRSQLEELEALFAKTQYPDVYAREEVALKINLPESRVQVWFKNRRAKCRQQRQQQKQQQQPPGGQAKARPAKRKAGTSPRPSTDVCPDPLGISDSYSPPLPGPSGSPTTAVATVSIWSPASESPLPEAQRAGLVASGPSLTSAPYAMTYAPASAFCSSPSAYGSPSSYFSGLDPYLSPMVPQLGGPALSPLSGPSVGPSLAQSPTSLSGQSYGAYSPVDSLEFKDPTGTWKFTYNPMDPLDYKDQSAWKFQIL
# Procedure, shortened: as §1
# ETV1 = ETV1 (Homo sapiens, UniProt P50549 1-477); settings: protein: recombinant; tags: N-terminal GST; dsDNA, one strand shown
# ETV1, sequence (P50549 whole entry): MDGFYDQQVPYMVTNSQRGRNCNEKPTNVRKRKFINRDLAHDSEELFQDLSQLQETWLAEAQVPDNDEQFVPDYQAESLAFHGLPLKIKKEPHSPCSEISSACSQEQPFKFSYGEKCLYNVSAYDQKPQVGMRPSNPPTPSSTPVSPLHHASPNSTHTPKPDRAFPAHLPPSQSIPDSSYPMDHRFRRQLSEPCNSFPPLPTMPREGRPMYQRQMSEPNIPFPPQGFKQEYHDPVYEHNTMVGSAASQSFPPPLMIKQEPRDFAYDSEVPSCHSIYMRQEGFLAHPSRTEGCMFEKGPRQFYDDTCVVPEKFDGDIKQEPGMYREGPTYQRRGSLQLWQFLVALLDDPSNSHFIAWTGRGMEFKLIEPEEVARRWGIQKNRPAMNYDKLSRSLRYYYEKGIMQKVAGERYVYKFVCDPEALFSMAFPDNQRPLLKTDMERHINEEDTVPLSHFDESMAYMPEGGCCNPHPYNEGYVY
# Procedure, shortened: as §1
# ERF = molecular target: T6, ERF (Homo sapiens, UniProt P50548 1-548); settings: protein: recombinant; tags: N-terminal GST; dsDNA, one strand shown
# T6 sequence: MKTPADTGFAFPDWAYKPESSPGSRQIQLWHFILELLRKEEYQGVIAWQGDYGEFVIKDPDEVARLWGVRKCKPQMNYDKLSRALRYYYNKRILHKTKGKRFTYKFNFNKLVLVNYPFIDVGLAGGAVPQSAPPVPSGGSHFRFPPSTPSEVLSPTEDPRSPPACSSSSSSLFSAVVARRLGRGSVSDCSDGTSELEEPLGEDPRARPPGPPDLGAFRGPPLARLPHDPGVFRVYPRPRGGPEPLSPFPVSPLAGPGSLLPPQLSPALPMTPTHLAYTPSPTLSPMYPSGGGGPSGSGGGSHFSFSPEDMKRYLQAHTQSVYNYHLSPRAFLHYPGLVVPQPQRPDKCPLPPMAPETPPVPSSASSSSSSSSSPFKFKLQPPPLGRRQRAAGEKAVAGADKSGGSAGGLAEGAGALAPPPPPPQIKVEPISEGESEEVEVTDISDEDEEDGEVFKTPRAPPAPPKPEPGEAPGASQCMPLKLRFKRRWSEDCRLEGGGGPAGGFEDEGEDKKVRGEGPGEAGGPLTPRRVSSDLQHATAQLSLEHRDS
# Procedure, shortened: as §1
# ETV3L = molecular target: T7, ETV3L (Homo sapiens, UniProt Q6ZN32 1-361); settings: protein: recombinant; tags: N-terminal GST; dsDNA, one strand shown
# T7 sequence: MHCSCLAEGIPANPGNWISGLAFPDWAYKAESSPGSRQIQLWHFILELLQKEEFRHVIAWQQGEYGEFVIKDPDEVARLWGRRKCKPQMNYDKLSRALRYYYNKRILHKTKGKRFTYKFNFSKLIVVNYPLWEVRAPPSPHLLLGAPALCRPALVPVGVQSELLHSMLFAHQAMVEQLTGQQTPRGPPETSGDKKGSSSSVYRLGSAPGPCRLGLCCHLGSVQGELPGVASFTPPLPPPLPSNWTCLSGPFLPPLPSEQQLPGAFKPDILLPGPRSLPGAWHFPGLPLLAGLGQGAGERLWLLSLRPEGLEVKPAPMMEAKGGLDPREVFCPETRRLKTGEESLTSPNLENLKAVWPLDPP
# Procedure, shortened: as §1
# ETS2 = molecular target: T8, ETS2 (Homo sapiens, UniProt P15036 1-469); settings: protein: recombinant; tags: N-terminal GST; dsDNA, one strand shown
# T8 sequence: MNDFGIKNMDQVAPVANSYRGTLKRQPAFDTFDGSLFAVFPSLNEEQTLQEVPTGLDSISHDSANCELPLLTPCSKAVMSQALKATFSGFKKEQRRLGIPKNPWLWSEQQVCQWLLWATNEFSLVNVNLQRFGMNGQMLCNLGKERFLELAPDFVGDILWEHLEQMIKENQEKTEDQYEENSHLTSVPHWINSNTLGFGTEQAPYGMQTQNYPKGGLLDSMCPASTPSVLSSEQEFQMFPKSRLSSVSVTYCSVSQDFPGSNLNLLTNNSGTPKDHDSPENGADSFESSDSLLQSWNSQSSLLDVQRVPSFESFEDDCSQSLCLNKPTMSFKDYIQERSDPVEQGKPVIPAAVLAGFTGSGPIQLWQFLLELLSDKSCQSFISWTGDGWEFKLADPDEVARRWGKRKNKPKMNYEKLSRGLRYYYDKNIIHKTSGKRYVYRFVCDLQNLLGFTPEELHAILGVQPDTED
# Procedure, shortened: as §1
# SPDEF = molecular target: T9, SPDEF (Homo sapiens, UniProt O95238 1-335); settings: protein: recombinant; tags: N-terminal GST; dsDNA, one strand shown
# T9 sequence: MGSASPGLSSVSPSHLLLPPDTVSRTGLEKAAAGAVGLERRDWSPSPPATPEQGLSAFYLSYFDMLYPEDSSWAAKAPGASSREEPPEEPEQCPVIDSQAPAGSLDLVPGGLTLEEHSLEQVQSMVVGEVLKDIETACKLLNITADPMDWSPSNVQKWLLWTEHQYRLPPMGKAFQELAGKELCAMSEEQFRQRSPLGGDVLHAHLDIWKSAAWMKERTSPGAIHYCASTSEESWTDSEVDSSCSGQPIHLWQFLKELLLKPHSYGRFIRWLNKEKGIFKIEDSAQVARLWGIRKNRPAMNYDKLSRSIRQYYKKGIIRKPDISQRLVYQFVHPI
# Procedure, shortened: as §1
# ETV7 = molecular target: T10, ETV7 (Homo sapiens, UniProt Q9Y603 1-341); settings: protein: recombinant; tags: N-terminal GST; dsDNA, one strand shown
# T10 sequence: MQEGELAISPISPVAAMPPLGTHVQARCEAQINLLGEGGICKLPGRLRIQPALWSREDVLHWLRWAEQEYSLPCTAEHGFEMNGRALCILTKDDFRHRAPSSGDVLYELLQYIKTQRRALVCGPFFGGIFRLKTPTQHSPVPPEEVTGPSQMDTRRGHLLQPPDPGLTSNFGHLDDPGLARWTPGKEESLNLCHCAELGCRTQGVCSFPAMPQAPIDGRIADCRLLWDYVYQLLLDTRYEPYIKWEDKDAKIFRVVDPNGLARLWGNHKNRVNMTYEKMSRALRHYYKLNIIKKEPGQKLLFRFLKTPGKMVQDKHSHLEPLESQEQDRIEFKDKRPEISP
# Procedure, shortened: as §1
# ELF5 = molecular target: T11, ELF5 (Homo sapiens, UniProt Q9UKW6-2 1-255); settings: protein: recombinant; tags: N-terminal GST; dsDNA, one strand shown
# T11 sequence: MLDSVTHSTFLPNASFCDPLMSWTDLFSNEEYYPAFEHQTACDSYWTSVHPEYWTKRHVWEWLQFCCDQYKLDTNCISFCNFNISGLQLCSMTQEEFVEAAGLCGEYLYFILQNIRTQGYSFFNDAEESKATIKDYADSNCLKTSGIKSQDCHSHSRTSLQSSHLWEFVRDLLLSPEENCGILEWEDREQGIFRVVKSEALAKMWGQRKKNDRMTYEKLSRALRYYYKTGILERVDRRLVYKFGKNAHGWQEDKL
# Procedure, shortened: as §1
# ETV3 = molecular target: T12, ETV3 (Homo sapiens, UniProt P41162-2 1-143); settings: protein: recombinant; tags: N-terminal GST; dsDNA, one strand shown
# T12 sequence: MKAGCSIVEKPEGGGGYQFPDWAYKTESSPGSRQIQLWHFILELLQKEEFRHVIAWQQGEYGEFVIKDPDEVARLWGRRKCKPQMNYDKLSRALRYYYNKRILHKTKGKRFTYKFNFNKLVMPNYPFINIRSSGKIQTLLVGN
# Procedure, shortened: as §1
# ETV6 = ETV6 (Homo sapiens, UniProt P41212 1-452); settings: protein: recombinant; tags: N-terminal GST; dsDNA, one strand shown
# ETV6, sequence (P41212 whole entry): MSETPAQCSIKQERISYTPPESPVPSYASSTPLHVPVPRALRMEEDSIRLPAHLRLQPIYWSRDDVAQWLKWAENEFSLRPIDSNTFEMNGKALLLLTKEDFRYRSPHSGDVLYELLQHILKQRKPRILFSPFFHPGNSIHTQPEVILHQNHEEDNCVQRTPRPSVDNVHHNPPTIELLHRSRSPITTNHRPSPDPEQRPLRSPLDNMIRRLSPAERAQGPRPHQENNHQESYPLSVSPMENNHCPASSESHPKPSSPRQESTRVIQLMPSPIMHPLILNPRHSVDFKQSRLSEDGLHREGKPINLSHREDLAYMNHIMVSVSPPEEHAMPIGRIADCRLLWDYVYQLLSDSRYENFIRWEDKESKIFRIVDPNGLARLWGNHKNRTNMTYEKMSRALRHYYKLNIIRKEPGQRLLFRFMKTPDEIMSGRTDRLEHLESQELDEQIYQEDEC
# Procedure, shortened: as §1
sequence,measurement,setting,value
AAATGG,binding signal,FEV,"1.42 fold enrichment (6-mer frequency, TF over GST control)"
same,binding signal,ETV5,"1.56 fold enrichment (6-mer frequency, TF over GST control)"
same,binding signal,HSF1,"1.27 fold enrichment (6-mer frequency, TF over GST control)"
same,binding signal,SPIC,"1.51 fold enrichment (6-mer frequency, TF over GST control)"
same,binding signal,ELF4,"1.49 fold enrichment (6-mer frequency, TF over GST control)"
same,binding signal,ELK4,"1.5 fold enrichment (6-mer frequency, TF over GST control)"
same,binding signal,ETV2,"1.47 fold enrichment (6-mer frequency, TF over GST control)"
same,binding signal,ELF3,"1.48 fold enrichment (6-mer frequency, TF over GST control)"
same,binding signal,CRX,"1.22 fold enrichment (6-mer frequency, TF over GST control)"
same,binding signal,ETV1,"1.5 fold enrichment (6-mer frequency, TF over GST control)"
same,binding signal,ERF,"1.49 fold enrichment (6-mer frequency, TF over GST control)"
same,binding signal,ETV3L,"1.54 fold enrichment (6-mer frequency, TF over GST control)"
same,binding signal,ETS2,"1.54 fold enrichment (6-mer frequency, TF over GST control)"
same,binding signal,SPDEF,"1.41 fold enrichment (6-mer frequency, TF over GST control)"
same,binding signal,ETV7,"1.38 fold enrichment (6-mer frequency, TF over GST control)"
same,binding signal,ELF5,"1.52 fold enrichment (6-mer frequency, TF over GST control)"
same,binding signal,ETV3,"1.5 fold enrichment (6-mer frequency, TF over GST control)"
same,binding signal,ETV6,"1.47 fold enrichment (6-mer frequency, TF over GST control)"

# Source: publication PMC7862700, “An all-to-all approach to the identification of sequence-specific readers for epigenetic DNA modifications on cytosine”
